About 1,300 (0.41%) of roughly 320,000 compounds were called active. Inconclusive results (about 3%) are left out. How the calls were made is not given here. Not all results are given here. Potency and affinity values are given separately.
test: growth inhibition of non-replicating M. tuberculosis (AID 488890); settings: Mycobacterium tuberculosis non-replicating, at 25 µM, stronger effect = higher value;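 further: plate controls were DMSO cells for no effect and high antibiotic wells for full effect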

| SMILES | inhibition [%] |
| --- | --- |
| O=C(CN1CCN(CCN2C(=O)c3cccc4cccc(c34)C2=O)CC1)c1ccc(F)cc1 | 79.3 |
| Cc1ccc(NC(=O)C2=NNC(=O)CC2)cc1S(=O)(=O)Nc1ccc(SC(F)F)cc1 | 6.44 |
| CC1CN(S(=O)(=O)c2cccc(C(=O)OCC(=O)N3CCCCCC3)c2)CC(C)O1 (stereo not drawn) | -8.29 |
| COc1ccc2c(c1OC)C(=O)N(c1cccc(C)c1)C2 | -2.97 |
| O=C(O)Cn1c(SCCOc2ccc(Cl)cc2)nc2ccccc21 | 1.68 |
| COc1cc(C)c(Cl)cc1S(=O)(=O)NCc1ccccn1 | -0.9 |
| O=c1c2[nH]c3ccc(Br)cc3c2ncn1Cc1ccncc1 | -8.92 |
| CCOC(=O)c1c(NC(=O)C2Cc3ccccc3C(=O)O2)sc2c1CCCC2 (stereo not drawn) | -2.64 |
| Cc1ccc(OCC(O)CN2CCN(c3ccccn3)CC2)c(C)c1 (stereo not drawn) | 41.5 |
| Cc1ccc(NC(=O)C2CCCN2C(=O)Oc2ccccc2)c(C)c1 (stereo not drawn) | -3.45 |
| O=C(NCc1ccccn1)Nc1ccc(F)c(Cl)c1 | -1.66 |
| O=C(Nc1nccs1)c1ccc(-c2ccc(F)c(Cl)c2)o1 | 29.7 |
| Clc1cccc(-c2ccc(CNCCCN3CCOCC3)o2)c1 | -19.7 |
| COc1ccc(-c2ccc(CNCc3ccccn3)o2)cc1Cl | 78.7 |
| O=C(NCc1ccccn1)c1cc(-c2ccc(Cl)cc2)oc1C(F)(F)F | 10.7 |
| Cc1c(C(=O)NCc2ccccn2)oc2c(Cl)cccc12 | 15.1 |
| Cc1c(Cl)cccc1NC(=O)NCc1ccccn1 | -10.1 |
| Clc1ccc(-c2ccc(CNCC3CCCO3)o2)cc1 (stereo not drawn) | 72.6 |
| O=C1NCCN/C1=C\C(=O)c1cccc(Br)c1 | -1.75 |
| CC1=C(C(=O)OC(C)C)C(c2coc3ccccc3c2=O)C2=C(CCCC2=O)N1 (stereo not drawn) | 21.4 |
| CCOc1ccccc1OCC(=O)OCc1csc(CC(=O)Nc2ccccc2C)n1 | 37.2 |
| COc1ccc(NC(=O)CSc2nc3ccsc3c(=O)n2CCCCCC(=O)O)cc1 | -12.1 |

| SMILES | inhibition [%] |
| --- | --- |
| O=C(c1ccc2c(c1)OCO2)N1CCC2(CC1)Oc1ccc(F)cc1C(=O)C21CC(c2ccccc2)=NO1 (stereo not drawn) | 42.7 |
| COc1cc(C(C)=O)ccc1OCC(=O)NCC1(N2CCCCC2)CCCCC1 | 23.8 |
| O=C(CCc1c[nH]c2ccccc12)N[C@@H](Cc1c[nH]c2ccc(O)cc12)C(=O)O | -12.9 |
| O=S(=O)(NCC(c1cccnc1)N1CCN(c2ccccc2)CC1)c1cccs1 (stereo not drawn) | 44.5 |
| O=C1CC(N2CCN(c3ccccc3)CC2)C(=O)N1c1ccc(Cl)cc1 (stereo not drawn) | 58.5 |
| Fc1ccc(-c2ccc(CNCc3ccccn3)o2)cc1 | 74.8 |
| O=C(NCc1ccccn1)Nc1ccc(Br)cc1 | -10.5 |
| CC(C)c1ccc(N(C)C(=O)Cc2c(C(=O)O)n(C)c3ccccc23)cc1 | -2.94 |
| N#CCc1c(C#N)c(N)nc(N2CCN(C=O)CC2)c1C#N | 2.81 |
| Cc1[nH]c(C)c(S(=O)(=O)Nc2ccccc2Cl)c1C(=O)N1CCCC1 | -4.19 |
| Cc1ccc(N(C)S(=O)(=O)c2cccc(C(=O)NNC(=O)c3ccncc3)c2)cc1 | 38.7 |
| COc1ccc([C@@H]2CC(=O)c3c(O)cc(O[C@@H]4OC(CO[C@@H]5OC(C)[C@H](O)[C@@H](O)[C@H]5O)[C@@H](O)[C@H](O)[C@H]4O)cc3O2)cc1O (stereo partly drawn) | 2.5 |
| CN=C(SCc1ccccc1)c1c(O)n(C)c(=O)n(C)c1=O | 11.6 |
| CSC(=Nc1ccccc1)c1c(O)n(C)c(=O)n(C)c1=O | 56.9 |
| CCOC(=O)C1C(=O)CC(=O)CC1CC(C)SCC (stereo not drawn) | -2.43 |
| Cc1ccc(S(=O)(=O)N2CCN(C(=O)CCOc3cc(C)ccc3C)CC2)cc1 | 39.6 |
| N#C/C(=C\Nc1ccc(F)c(Cl)c1)C(=O)C1CC1 | -9.33 |
| C[C@@H](C(=O)Nc1ccc(SC(F)F)cc1)N1C(=O)C2CCCCC2C1=O (stereo partly drawn) | -9.99 |
| Cc1ccc(CNC(=O)C2(C)Oc3ccccc3NC2=O)cc1 (stereo not drawn) | -3.05 |
| CCOC(=O)/C=C1\Nc2ccccc2SC1=O | 19.5 |
| COC(=O)C1CCN(S(=O)(=O)c2c(C)n(C)c(=O)n(C)c2=O)CC1 | -0.96 |
| CCNc1nc2ccccc2[nH]1 | 11.9 |

| SMILES | inhibition [%] |
| --- | --- |
| O=C(Nc1ccccc1Oc1cccnc1)C1CCCN(Cc2cccc(Cl)c2)C1 (stereo not drawn) | 16.5 |
| Cc1ccc(/C=C2\SC(N3CCCCC3)=NC2=O)cc1 | 77.7 |
| CC(C)(C)c1ccc(/C=C2/SC(N3CCCC3)=NC2=O)cc1 | 73.6 |
| O=C(NC1CC2CCCC(C1)N2Cc1ccccc1)C1CCCCC1 (stereo not drawn) | -4.43 |
| CCCCCCSc1ccc(-c2nc3ccc(C)cn3c2NCc2ccccc2)cc1OC | 8.88 |
| O=C(COc1ccccc1)NCC(=O)N/N=C/c1ccccc1 | 12.4 |
| COc1ccc(-c2csc(C3=C(O)CN(CCCN4CCCC4=O)C3=N)n2)cc1OC | 2.8 |
| Cc1ccc2oc(=O)c(/C=C(\O)c3sc(C)nc3C)nc2c1 | 2.53 |
| Cc1ccc2oc(=O)c(/C=C(\O)c3ccco3)nc2c1 | -4.98 |
| O=c1oc2ccccc2nc1/C=C(\O)c1ccccc1 | 77.3 |
| Cc1ccc2oc(=O)c(/C=C(\O)c3ccccc3)nc2c1 | 4.41 |
| Cc1ccc2oc(=O)c(/C=C(\O)c3cccs3)nc2c1 | -10.4 |
| Cc1ccc(/C(O)=C/c2nc3cc(C)ccc3oc2=O)cc1 | 18.1 |
| CC(C(=O)c1ccccc1)[n+]1cccc(C(N)=O)c1 (stereo not drawn) | -11.2 |
| Cc1cc(=O)[nH]c(SCC(=O)Nc2ccc(S(=O)(=O)N3CCOCC3)cc2)n1 | -13.9 |
| CN(c1ccc(C(=O)NC2CCCC2)cc1)S(=O)(=O)c1ccccc1 | 9.33 |
| CC(=O)Oc1ccc(OC(C)=O)c(S(=O)(=O)c2ccc(C)c(C)c2)c1 | -1.53 |
| CCOC(=O)N1CCN(S(=O)(=O)c2ccc(C)cc2)C1c1ccc(OC)cc1 (stereo not drawn) | 16.9 |
| Brc1ccc2c(c1)C(c1ccc(N3CCOCC3)cc1)=NNC(c1cccs1)=N2 | 18.5 |
| c1ccc(-n2c(-c3ccco3)nnc2-c2ccco2)cc1 | -0.67 |
| COC(=O)[C@@]1(Cc2ccc(OC)cc2)[C@H]2c3cc(C(=O)N(C)C)n(CCc4ccc(OC)c(Br)c4)c3C[C@H]2CN1C(=O)c1ccccc1 | 70.8 |
| CCSc1ncc(/C=N/Nc2ccccc2)n1C | 53.4 |

| SMILES | inhibition [%] |
| --- | --- |
| CCSc1ncc(/C=N/Nc2ccc(F)cc2)n1C | 60.8 |
| COc1cc(CC(NC(C)=O)C(=O)NC2CCN(c3c4c(nc5ncnn35)CCC4)CC2)cc(OC)c1 (stereo not drawn) | -7.76 |
| Cc1ccc(C(=O)N/N=C/c2c(O)ccc3ccccc23)cn1 | -8.14 |
| CCOc1ccc2ccccc2c1/C=N\NC(=O)c1ccc([N+](=O)[O-])cc1 | 8.86 |
| O=C(N/N=C/c1cccc2ccccc12)c1cccnc1 | 77.8 |
| O=C(N/N=C/c1ccccc1C(=O)O)c1ccncc1 | 47.8 |
| O=C(N/N=C/c1ccccc1O)c1ccncc1 | 67.2 |
| CCOc1ccc2ccccc2c1/C=N/NC(=O)c1ccc(C)nc1 | 6.31 |
| Cc1nnsc1C(=O)N/N=C/c1ccccc1 | -14.8 |
| COc1ccc(/C=N/NC(=O)c2snnc2C)c(OC)c1OC | 4.13 |
| Cc1ccc(NC(=O)[C@H](C)NC(=O)C2CCN(C(=O)[C@@H](NC(=O)OC(C)(C)C)C(C)C)CC2)cc1 | -5.73 |
| CC(C)[C@H](NC(=O)c1ccco1)C(=O)OCC(=O)NC12CC3CC(CC(C3)C1)C2 | 16.5 |
| O=C(Nc1cccc(-n2cnnn2)c1)c1cnccc1Cl | -2.47 |
| O=C(NCc1ccccc1)c1ccc(CN2CCC(Cc3ccccc3)CC2)cc1 | 63.1 |
| CCCc1ccc2oc(C(=O)N3CCC(N4CCCC(O)C4)CC3)c(C)c2c1 (stereo not drawn) | 9.91 |
| O=C(NC1=NCCS1)c1cc(-c2ccccc2)nn1-c1ccccc1 | 12.3 |
| Cc1cccc2cc(/C=N/NC(=O)c3ccccc3O)c(Cl)nc12 | -1.47 |
| COc1ccc(C(=O)N/N=C/c2cccnc2)cc1 | -12.5 |
| CCOc1ccc(C(=O)Nc2cccc3cccnc23)cc1 | 39 |
| O=C(COc1cccc2cccnc12)N/N=C/c1ccccc1O | 21.3 |
| COc1cccc(/C=N/NC(=O)COc2cccc3cccnc23)c1O | 22.2 |
| O=C(O)c1ccc(N/N=C/c2cccc3cccnc23)cc1 | -19.9 |

| SMILES | inhibition [%] |
| --- | --- |
| CCOc1ccccc1C(=O)N/N=C/c1cccc2cccnc12 | 78.1 |
| O=C(N/N=C/c1ccnc2ccccc12)c1ccccc1O | 24.1 |
| O=C(c1ccccc1)N1CCN(C(=S)NCc2ccco2)CC1 | -12.8 |
| Cc1cc(/C=N/O)c(C)n1-c1cccc(Cl)c1 | 5.04 |
| Nc1c(C(=O)Nc2ccc3c(c2)OCCO3)nnn1Cc1cccc(Br)c1 | 1.42 |
| CCOc1ccc(N=C2NC(=O)C(CC(=O)Nc3ccc(OC)cc3)S2)cc1 (stereo not drawn) | 23 |
| N#Cc1ccc(C23CC4(C2)[C@H](CN(Cc2ccc(-c5ccccc5)cc2)[C@@H]4c2ccccc2)C3c2ccccc2)cc1 (stereo partly drawn) | 34.9 |
| CCN(CC)C(=O)CSc1nc(OC)cc(=O)[nH]1 | -3.35 |
| COC(=O)C1=C(C(=O)OC)[C@@H]2N(Cc3ccccc3)c3ccccc3[C@@]23C[C@@H](CO)N(C(=O)NC2CCCC2)C3=N1 | 39.9 |
| Cc1ccc(S(=O)(=O)N2CCC(=O)N(CCOC(=O)NCc3ccccc3)CC2)cc1 | 16.1 |
| O=C(O)c1ccc(N2CC3CC(C2)c2cccc(=O)n2C3)c(NC(=S)Nc2ccc(Br)cc2)c1 (stereo not drawn) | 41.1 |
| O=[N+]([O-])c1ccc(Nc2cccc(F)c2)nc1 | 16.5 |
| CC1=NN(C(=O)CCc2ccccc2O)C(O)(C(F)(F)F)C1 (stereo not drawn) | 74.8 |
| CC1=NN(C(=O)c2ccc(Cn3nc(C)cc3C)o2)C(O)(C(F)(F)F)C1 (stereo not drawn) | 24.9 |
| O=C(c1ccco1)N1N=C(c2ccncc2)CC1(O)C(F)(F)F (stereo not drawn) | -9.67 |
| CC1=NN(C(=O)c2cccnc2)C(O)(C(F)(F)F)C1 (stereo not drawn) | -26.1 |
| COc1ccc(OCC(=O)N2N=C(C)CC2(O)C(F)(F)F)cc1 (stereo not drawn) | 75.8 |
| CC1=NN(C(=O)c2nn(C)cc2Br)C(O)(C(F)(F)F)C1 (stereo not drawn) | 8.53 |
| CC1=NN(C(=O)CCc2ccc3c(c2)OCO3)C(O)(C(F)(F)F)C1 (stereo not drawn) | -15.8 |
| COc1ccc(CC(=O)N2N=C(C)CC2(O)C(F)(F)F)cc1 (stereo not drawn) | 72.4 |
